The record followed here is PubChem BioAssay (NCATS).

Each structure is given as a SMILES string. Where “and” joins values, the source holds several entries; their conditions need not be identical. Equal entries are not always repeated. Records with an inconclusive call do not appear. Values without a mark were called inactive. Calls of active or inactive are those of the source. Calls come from the whole dose curve; as a rule, active = well fitted curve in the direction sought with a large enough effect; inconclusive = small, poorly fitted or top-dose-only effect, or another doubt; inactive = no such curve, though single readings can be large; an effect the other way counts as inactive or inconclusive.

Assay [1] relates to HeLa. The assay can be described thus: Primary qHTS to identify gynecologic anti-cancer compounds using libraries of approved drugs and bioactive compounds (AID 1345084). Note: nearly all actives have a fitted effect of over 55% in size. The settings on record: Gynecologic cancer cell panel viability, ATPlite luminescence, 48 h; series mostly up to 57.5 µM. The gist of the method: (§1)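 In this quantitative HTS, cell killing is estimated from loss of ATP-dependent luciferase light. Cells see five compound concentrations over a 48 h exposure.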
In general terms: In qHTS, concentration-response curves come from the screen itself.

Assay [2] has as its system Hek293T. Described as above. Conditions: Gynecologic cancer cell panel viability, ATPlite luminescence, 48 h, control line for the selectivity index; series mostly up to 57.5 µM. The gist of the method: as §1
(In general: ATP-based viability assays read luminescence as a measure of living cells.)

Assay [3] concerns JEG-3. The description is as above. The settings on record: Gynecologic cancer cell panel viability, ATPlite luminescence, 48 h; series mostly up to 57.5 µM. The gist of the method: as §1
In assay [4] the test system is OV90. The description is as above. The settings on record: Gynecologic cancer cell panel viability, ATPlite luminescence, 48 h; series mostly up to 57.5 µM. An outline of the steps: as §1
Assay [5] relates to PA-1. The assay is described as above. The settings on record: Gynecologic cancer cell panel viability, ATPlite luminescence, 48 h; series mostly up to 57.5 µM. An outline of the steps: as §1
The test system of assay [6] is SKOV3. The description is as above. Conditions: Gynecologic cancer cell panel viability, ATPlite luminescence, 48 h; series mostly up to 57.5 µM. An outline of the steps: as §1
For assay [7], the system named is Tov-21-G. The assay is described as above. The settings on record: Gynecologic cancer cell panel viability, ATPlite luminescence, 48 h; series mostly up to 57.5 µM. An outline of the steps:
as §1

For assay [8], the system named is Tov112D. Described as above. Conditions: Gynecologic cancer cell panel viability, ATPlite luminescence, 48 h; series mostly up to 57.5 µM. An outline of the steps: as §1
A short description of assay [9]: Drug repurposing screens with cells derived from glioblastoma tumor samples (AID 1345199). Note: nearly all actives have a fitted effect of over 40% in size. The settings on record: GBM patient neurospheres viability, ATP luminescence, 48 h. An outline of the steps: (§2)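 Four patient lines of CD133+ GBM neurospheres were screened at several concentrations; hits were retested in those lines plus three slower-growing GBM lines, using 48-hour treatment and ATP-based viability.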

The test system of assay [10] is astro. The description is as above. Conditions: viability, ATP luminescence, 48 h; series mostly up to 45.9 µM. The gist of the method:
as §2

The mark [11] stands for this setting: at 20 µM (top of the series), tumour line C.
Where [12] appears, read: at 21.2 µM (top of the series), tumour line B.
[13] abbreviates: at 21.2 µM (top of the series), tumour line D.
Where [14] appears, read: at 45.9 µM (top of the series), tumour line B.
[15] abbreviates: at 45.9 µM (top of the series), tumour line D.
Setting [16] is: at 46.1 µM (top of the series), tumour line C.
[17] abbreviates: at 46 µM (top of the series), tumour line A.
% is set by controls: 0 for no effect and ±100 for the full control effect; potency is the fitted concentration of half-maximal effect.

On to `CCCCN(CCCC)CCCOC(=O)c1ccc(N)cc1`, for which the Potency entry in assay [1], in assay [2], in assay [3], in assay [4], in [5] and in assay [6] was “inactive” in each case. Further, the Potency result in assay [7], in assay [8] and in [10] was “inactive” in each case. Also, the results for the activity, negative = cell killing in [9] (setting [11]), in [9] (setting [12]) and in assay [9] (setting [13]) were -6.46%, 6.6% and -16%, respectively.
Turning to `CCCCCCCCCCCCOS(=O)(=O)O`, the Potency entry in [1], in assay [2], in assay [3], in assay [4], in [5] and in [6] was “inactive” in each case. Further, the Potency entry in assay [7], in assay [8] and in assay [10] was “inactive” in each case. For the same compound, the activity, negative = cell killing in [9] (setting [14]) is -29.7%; in assay [9] (setting [15]), 0.019%; in assay [9] (setting [16]), -0.178%.
Regarding `C[C@]12CC[C@@H]3c4ccc(O)cc4CC[C@H]3[C@@H]1CCC2=O`, in [1], the Potency is 28.2 µM (active). Moreover, the Potency entry in assay [2], in assay [3], in [4], in [5], in assay [6] and in assay [7] was “inactive” each time. Moreover, the Potency result in [8] and in assay [10] was “inactive” throughout. Besides, the figures for the activity, negative = cell killing in [9] (setting [14]), in [9] (setting [15]) and in assay [9] (setting [16]) were -16.5%, -20.7% and -9.33%, respectively.
Take `CC(C)C(=O)c1c(C(C)C)nn2ccccc12`: the Potency entry in assay [1], in [2], in assay [3], in assay [4], in assay [5] and in [6] was “inactive” in each case. Further, the Potency entry in assay [7], in assay [8] and in assay [10] was “inactive” in each case. Besides, the activity, negative = cell killing in [9] (setting [14]) was -5.19%; in assay [9] (setting [16]) it was -20.7%. Further, in assay [9] (tumour line A), the Potency was 8.91 µM (active).
Regarding `CN1[C@@H]2CC[C@H]1CC(OC(=O)C(O)c1ccccc1)C2` (some centres not stated), the Potency result in [1], in assay [2], in assay [3], in assay [4], in assay [5] and in assay [6] was “inactive” each time. The Potency entry in assay [7], in assay [8] and in assay [10] was “inactive” each time. In addition, the activity, negative = cell killing in assay [9] (setting [14]) is -0.798% and -13.6% and 4.01%; in [9] (setting [15]), -19% and -5.08% and -5.73%; in [9] (setting [16]), 11.2% and -12.9% and 5.16%.
`CC(O)CN(CCN(CC(C)O)CC(C)O)CC(C)O` (configuration not stated): the Potency result in assay [1], in assay [2], in assay [3], in assay [4], in assay [5] and in assay [6] was “inactive” each time. The Potency entry in assay [7], in [8] and in assay [10] was “inactive” throughout. Besides, the activity, negative = cell killing in assay [9] (setting [14]) is -16.3%; in assay [9] (setting [15]) it was 3.18%; in [9] (setting [17]), -27.7%.
In the case of `O=C1c2c(O)cccc2Cc2cccc(O)c21`, the Potency entry in [1], in assay [2], in [3], in [4], in assay [5] and in assay [6] was “inactive” throughout. The Potency result in assay [7], in assay [8] and in [10] was “inactive” each time. The results for the activity, negative = cell killing in assay [9] (setting [14]), in [9] (setting [17]) and in [9] (setting [16]) were -7.97%, -24.5% and -8.57%, respectively.
Turning to `CCCCOC(=O)c1ccc(O)cc1`, the Potency result in [1], in [2], in assay [3], in assay [4], in assay [5] and in assay [6] was “inactive” each time. Also, the Potency result in [7], in assay [8] and in assay [10] was “inactive” each time. Further, the figures for the activity, negative = cell killing in assay [9] (setting [14]), in [9] (setting [15]) and in [9] (setting [16]) were -17.3%, -11.1% and 26.3%, respectively.
On to `COc1ccc2c(c1)C(=O)N(CCc1ccc(S(=O)(=O)NC(=O)NC3CCCCC3)cc1)C(=O)C2(C)C`, for which the Potency entry in [1], in assay [2], in assay [3], in [4], in assay [5] and in assay [6] was “inactive” throughout. Besides, the Potency result in [7], in assay [8] and in [10] was “inactive” throughout. Besides, the activity, negative = cell killing was -4.28% in assay [9] (setting [11]), -10.5% in assay [9] (setting [12]) and -7.62% in [9] (setting [13]).
In the case of `CN1[C@@H]2CC(OC(=O)[C@H](CO)c3ccccc3)C[C@H]1[C@@H]1O[C@@H]12` (some centres not stated), the Potency entry in assay [1], in assay [2], in assay [3], in assay [4], in assay [5] and in assay [6] was “inactive” in each case. The Potency entry in assay [7], in assay [8] and in assay [10] was “inactive” each time. In addition, the activity, negative = cell killing was -8.37% and 0.366% in [9] (setting [14]); -25.9% and -16.8% in [9] (setting [15]); 15.6% and -2.3% in assay [9] (setting [16]).
On to `CCN(CC)C(=O)Nc1ccc(OCC(O)CNC(C)(C)C)c(C(C)=O)c1` (configuration not stated), for which the Potency result in assay [1], in assay [2], in [3], in assay [4], in assay [5] and in [6] was “inactive” throughout. Also, the Potency entry in assay [7], in [8] and in [10] was “inactive” throughout. The activity, negative = cell killing in assay [9] (setting [14]) was -20.9%; in assay [9] (setting [15]), 0.286%; in assay [9] (setting [16]), -24.6%.
As for `COc1ccc2[nH]c(S(=O)Cc3ncc(C)c(OC)c3C)nc2n1` (configuration not stated), the Potency entry in assay [1], in [2], in assay [3], in assay [4], in [5] and in assay [6] was “inactive” each time. Besides, the Potency result in assay [7], in assay [8] and in assay [10] was “inactive” in each case. For the same compound, the activity, negative = cell killing is -28.9% in [9] (setting [14]) and -21.6% in assay [9] (setting [15]). Moreover, the Potency in assay [9] (tumour line A) was 11.2 µM (active).
For `C[C@@H]1CC[C@@]2(OC1)O[C@H]1C[C@H]3[C@@H]4CC[C@H]5C[C@@H](O)CC[C@]5(C)[C@H]4CC(=O)[C@]3(C)[C@H]1[C@@H]2C`, the activity change, negative = cytotoxicity in assay [1] was 1.36% [at 6.55 µM]; in assay [2], 7.28% [at 6.55 µM]; in assay [3], -0.879% [at 6.55 µM]; in assay [4], 12.9% [at 6.55 µM]; in [5], 9.38% [at 6.55 µM]; in assay [6], 8.75% [at 6.55 µM]. Further, the activity change, negative = cytotoxicity in [7] is 5.68% [at 6.55 µM]; in assay [8] it was 10.1% [at 6.55 µM]. Besides, the activity, negative = cell killing in [9] (setting [11]) was -26.8%; in assay [9] (setting [12]), -15.7%; in assay [9] (setting [13]), -22.8%. In addition, the Potency result in assay [10] is “inactive”.
Regarding `O=C1O[C@H](CO)[C@@H](O)[C@H](O)[C@H]1O`, the Potency entry in [1], in assay [2], in assay [3], in assay [4], in assay [5] and in assay [6] was “inactive” throughout. Besides, the Potency entry in [7], in [8] and in [10] was “inactive” each time. Moreover, the figures for the activity, negative = cell killing in assay [9] (setting [14]), in assay [9] (setting [15]) and in assay [9] (setting [16]) were -6.95%, 6.72% and 0.13%, respectively.
As for `CC(C)(C)C(=O)NCCCC(=O)O`, the Potency result in [1], in [2], in assay [3], in assay [4], in [5] and in assay [6] was “inactive” in each case. In addition, the Potency result in assay [7], in [8] and in assay [10] was “inactive” in each case. The activity, negative = cell killing in assay [9] (setting [14]) was -17.2%; in assay [9] (setting [15]) it was -2.84%; in assay [9] (setting [16]) it was -20.2%.
On to `CCN(CC)CCNC(=O)c1cc(Cl)c(N)cc1OC`, for which the Potency entry in assay [1], in assay [2], in assay [3], in assay [4], in assay [5] and in [6] was “inactive” throughout. Besides, the Potency entry in assay [7], in [8] and in [10] was “inactive” in each case. Besides, the activity, negative = cell killing in assay [9] (setting [14]) is -15.5%; in assay [9] (setting [15]), -19.3%; in assay [9] (setting [16]), 6.62%.
